ChEMBL document CHEMBL4513216, “Probing the Open Global Health Chemical Diversity Library for Multistage-Active Starting Points for Next-Generation Antimalarials” (ACS Infect Dis, 2020)
About 8,600 (12%) of roughly 69,000 compounds showed an effect of 50% or more. What follows is part of a selection rich in strong results, with near analogues and random picks from the rest.

The compounds below were run on Plasmodium berghei (assay: Screen against P. berghei liver stage (PbLuc), transformed with Luciferase, at 10uM). Conditions: tested at 10 uM.
Assay type: functional, HepG2

SMILES	INHIBITION [%]
CCn1cc(CN2CCCC(CO)(CCc3ccccc3)C2)c(C)n1 (centres undefined)	53.1
COCCc1ncc(CNC2(c3ccc(Cl)cc3Cl)CC2)cn1	34
O=S(=O)(c1cc(F)ccc1F)n1cc(Cl)cn1	48.8
CC(=O)N1CCCCCC1C1CCN(Cc2nc(C(C)C)no2)CC1 (centres undefined)	8.11
Cc1cc(C)nc(CN2CCOC(c3ccc(Cl)cc3)C2)n1 (centres undefined)	41.5
O=C1Nc2ccccc2/C1=C1\CCCCCN1	-2.09
CN1CCC2(CC1)C(=O)N(CC1CC1)c1ccccc12	14.1
O=C(C1CCOC1)N1CCN(CC(F)(F)F)c2ccccc21 (centres undefined)	34.2
CO[C@@H]1CCC[C@@H](N(C)C(=O)c2cc(F)ccc2F)[C@H]1O	-10.4
c1cnc(N2CCO[C@H]3CN(CC4CCCC4)C[C@H]32)cn1	42.1
CN(C(=O)Nc1ccncc1)C1CCN(c2ccccc2)C1=O (centres undefined)	41.3
CCn1ccc(-c2nnc(SCC(=O)Nc3ccc(C)cc3)n2CC)n1	7.38
CCCS(=O)(=O)N1CCC2(CC1)CN(CC1CCOC1)c1ccccc12 (centres undefined)	87.4
COc1cccc(C(=O)N2CCCCC2c2nccs2)c1OC (centres undefined)	-7.35
CCOc1ccc(CNC(C)c2cccc(S(=O)(=O)NC)c2)cc1 (centres undefined)	46.6
Cc1nc2cc(O)nn2c(C)c1CCC(=O)N(C)Cc1ccccc1	-24.8
COc1ccc(OCc2nc(C(=O)N3CC(O)C3)co2)cc1	33.5
COc1ccc(-c2cc3cccn(CC(=O)N4CCOCC4)c-3n2)cc1	-23.4
CSCC(=O)N1C[C@@H](C)[C@](O)(C(C)C)C1	5.23
COc1cc(N2CCC3(CCCN(Cc4ccccn4)C3)C2)ncn1 (centres undefined)	84.7
O=C(Nc1ncnc2c1CCC2)c1cccc(F)c1	-44.2
Cc1cccc(-c2cccc(CC3(C(=O)O)CCOCC3)c2)c1	13.5
Cc1occc1C(=O)N1CC[C@H]2C[C@@H](c3nnc(C4CC4)o3)O[C@@H]2C1	68.4
CCCN1CCC(CC(=O)NCCc2nc(C)cc(C)n2)CC1	-37.2
CN(C)CCN(Cc1cccc(F)c1)C(=O)c1ccc2nccn2c1	2.91
CCNC(=O)[C@@H]1C[C@H](NC(=O)c2ccc(C)s2)CN1Cc1ccc(C)o1	68.9
c1cncc(OCC2CN(Cc3nccs3)Cc3nccn3C2)c1 (centres undefined)	8.52

SMILES	INHIBITION [%]
COCCS(=O)(=O)NC(C)c1cccc(C)c1C (centres undefined)	48.2
CC1CCCN(Cc2ccc(CNC(=O)NCc3ccon3)cc2)C1 (centres undefined)	-18.6
Cc1ccc2[nH]c(C(=O)N3CCC4(CC3)C(=O)NCCN4C)nc2c1	10.4
Cc1cc(=O)[nH]c(-n2nc(C3CC3)cc2N)n1	68.9
COCCNC(=O)c1cc(C2CC2)nc2onc(C3CCNC3)c12 (centres undefined)	25.1
Cc1nc(CN2CCC3(CC2)C(=O)N(C)CCN3C)cs1	31.5
CC(=O)c1cccc(OCCCC(=O)N(C)CCC(F)(F)F)c1	57.3
CCc1cnc2c(c1Nc1ccncc1)c(=O)n(C)c(=O)n2C	27.6
CS(=O)(=O)N1CCC2(CC1)CC(NCc1ccccn1)c1ccccc12 (centres undefined)	45.7
OC1CCN(Cc2ccnc(-c3cccnc3)n2)CC1	42.4
CCOCC(=O)N1CCC(Oc2ccc(C(F)(F)F)cn2)CC1	11.8
Cc1ccnc(CC(C)N(C)c2cc(CN)nc(C)n2)c1 (centres undefined)	66.5
Cc1nc(CNC(=O)c2cc(COc3ccccc3F)[nH]n2)n[nH]1	17
CC(NC(=O)CSCC#N)c1ccc(Cl)cc1 (centres undefined)	34.7
CN(C)C(=O)CN1CCOCC2(C1)CN(c1ncccn1)CCO2 (centres undefined)	11.6
CC(=O)N1CCC2(CC1)CC(NS(C)(=O)=O)c1ccccc1O2 (centres undefined)	25.9
Cc1ccccc1C1(CNC(=O)c2ccc(S(C)(=O)=O)cc2)CC1	30.3
Cc1cccc(COC[C@]23COC[C@H]2CN(c2ncccn2)C3)n1	38.1
Cc1n[nH]c2c1C(c1ccc(F)cc1)SCC(=O)N2 (centres undefined)	23.5
Cc1csc(CN2CC[C@H]3C[C@H](c4noc(C)n4)O[C@@H]3C2)n1	42.5
CNc1nc(CNC(=O)Nc2cccc(-n3ccc(C)n3)c2)cs1	7.42
Cc1nc(CN(C)Cc2nc(-c3ccccc3)no2)co1	14.3
NC(=O)N1CCCC(C(=O)Nc2cccc(Cl)c2)C1 (centres undefined)	37.5
Cc1nccc(C(=O)NC(COCC(C)C)c2ccco2)n1 (centres undefined)	-19.4
COc1cccc([C@@]2(O)CC[C@@H]3CN(C(=O)c4cn(C)nc4C)C[C@@H]32)c1	-1.95
COC(=O)c1ccc(N2CCC(c3ccccc3)CC2)nn1	-18.5
N#Cc1ccc(N2CCCC3(CCN(c4cncnc4)C3=O)C2)nc1 (centres undefined)	65.7
